Rows were chosen to be rich in hits. Some 3.9% of all compounds tested hit in one or more screens of this group.
p53null 32C tox – qHTS Screen for Compounds that Selectively Target Cancer Cells with p53 Mutations: Cytotoxicity of p53 Null Cells at the Permissive Temperature; H1299-neo p53 null cells, ATP luminescence, 24 h, 32C; hit rate 0.62% among 55,000; Potency, µM (highest dose often 46.1 µM), inactives show at the top dose activity change, negative = cytotoxicity, actives largely listed as cytotoxic;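 also: potency is read from the fitted curve at half-maximal effect; 0% = DMSO only and -100% = full killing by 100 µM tamoxifen; nearly all actives have a fitted effect of over 55% in size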
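Overnight 37C seeding (600 cells/well) of H1299-neo preceded a 24 hr, 32C exposure to compounds up to 46 uM. ATP levels, read by luminescence after 20 min at RT, indicated surviving cells.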
GPR32 ag – qHTS for Agonists of Human Resolvin D1 Receptor DRV1 | Probable G-protein coupled receptor 32 (Homo sapiens), O75388 | CHO-K1 GPR32 beta-arrestin PathHunter luminescence, 90 min; zero percent set by DMSO-only wells | activation, % at 76.9 µM | hit rate 2.5% among 48,000;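 active = activation of at least 60% and not above a set upper limit, about 1 call in 100 departs from these limits; inconclusive = activation of 40% to 60%, or above that upper limit; inactive = activation under 40%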; also: 0% is about no effect
Target sequence (O75388 whole entry, looked up): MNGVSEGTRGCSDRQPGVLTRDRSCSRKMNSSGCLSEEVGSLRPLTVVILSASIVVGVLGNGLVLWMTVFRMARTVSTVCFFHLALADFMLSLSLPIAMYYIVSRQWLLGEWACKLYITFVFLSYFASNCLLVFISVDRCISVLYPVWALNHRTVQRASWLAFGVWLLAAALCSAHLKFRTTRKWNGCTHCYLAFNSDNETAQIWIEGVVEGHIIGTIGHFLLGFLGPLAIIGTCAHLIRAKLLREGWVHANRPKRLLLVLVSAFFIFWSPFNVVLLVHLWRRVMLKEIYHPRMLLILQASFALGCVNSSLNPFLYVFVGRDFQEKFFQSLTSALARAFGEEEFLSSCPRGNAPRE
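GPR32 activation in stably transfected CHO-K1 cells, detected as beta-arrestin recruitment by enzyme-fragment complementation. Compound exposure: 90 min, 37 °C.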
HTT-AS act – Primary qHTS for Identification of Small Molecule Activators of Huntingtin-Antisense Promoter Activity. hit rate 0.24% among 48,000. HEK293 HTT-AS promoter firefly luciferase reporter, 24 h; response scale: percent change from vehicle, -100% = no light. Potency, µM (doses to about 57.5 µM), inactives show at the highest dose activity change, positive = activation, most hits filed as activators; also: potency is read from the fitted curve at half-maximal effect; nearly all actives have a fitted effect of over 55% in size
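HEK293 Fluc reporter, 2,500 cells/well, 24 h pre-culture; cpds up to 57.5 uM final, 24 h 37 degrees C; Dual-Glo, 10 min RT; normalized vehicle = 0%, zero RLU = -100%.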
p53null 39C tox – qHTS Screen for Compounds that Selectively Target Cancer Cells with p53 Mutations: Cytotoxicity of p53 Null Cells at the Nonpermissive Temperature | hit rate 0.97% among 55,000 | Potency, µM (titrated, usually from 46.1 µM), without a hit: top-dose activity, negative = cell killing, most hits filed as cytotoxic | AID 904, 2007 | H1299 p53-null (neo) cells, 39C, ATPlite viability, 24 h;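 also: potency is read from the fitted curve at half-maximal effect; 0% = DMSO only and -100% = full killing by 100 µM tamoxifen; nearly all actives have a fitted effect of over 50% in size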
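Following overnight plating at 37C (600 cells/well), H1299-neo or H1299-p53A138V cells are dosed up to 46 uM. Incubation lasts 24 hr at 39C before ATP detection.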
HTT promoter inh – Primary qHTS for Identification of Small Molecule Inhibitors of Huntingtin Promoter Activity | HEK293 HTT promoter firefly luciferase reporter, 24 h | Potency, µM (doses to about 57.5 µM), for inactives: at the highest dose activity change, negative = inhibition, usual class: inhibitors | hit rate 0.93% among 48,000 | AID 1508623, 2021; also: potency is read from the fitted curve at half-maximal effect; nearly all actives have a fitted effect of over 50% in size
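Quantitative HTS used concentration series of up to 57.5 uM final on HEK293 luciferase reporter cells, 24 h at 37 degrees C. Readout was Dual-Glo firefly luminescence.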
An asterisk follows results filed as active; ? = inconclusive; / = no result shown; ! = a repeat was not active. Unless noted, calls follow the shape of the dose curve; as a rule, active = well fitted curve in the direction sought with a large enough effect; inconclusive = small, poorly fitted or top-dose-only effect, or another doubt; inactive = no such curve, though single readings can be large; an effect the other way counts as inactive or inconclusive.

SMILES	p53null 32C tox	GPR32 ag	HTT-AS act	p53null 39C tox	HTT promoter inh
Cc1ccc(CSc2nc3ccncc3n2Cc2nc(-c3ccccc3C)oc2C)cc1	7.9µM*	11	1%	6.3µM*	-5%
CCC(CO)Nc1ncnc2c1cnn2-c1ccc(C)cc1 (configuration not stated)	16µM*	15	-46%	20%	?
COc1cc(C2CC(=O)N(Cc3ccc(F)cc3)c3ccccc3S2)cc(OC)c1OC (configuration not stated)	47%	17	-62%	9%	14µM*
CCOc1ccc(NC(=O)Nc2cc3c(cc2N2CCCCC2)n(C)c(=O)n3C)cc1	5%	107*	-37%	-15%	?
CCCOc1ccn2c(C(C)=O)cc(-c3ccccc3S(C)(=O)=O)c2c1	/	/	/	/	2%
COc1cc(OC)nc(O[C@H](C(=O)O)C(OC)(c2ccccc2)c2ccccc2)n1	/	-51	-2%	/	3%
CN1CCN(c2ncc(-c3cc(Cl)cc(Cl)c3Cl)c(N)n2)CC1	/	/	-30%	/	?
Nc1ccc2oc(-c3ccccn3)nc2c1	11µM*	/	/	-21%	/
COc1ccccc1Nc1ncc2c(n1)CCN(CC(C)C)C2	-28%	-4	13µM*	-14%	29%
NC(=O)c1cnc(-c2ccc(C3(N)CCC3)cc2)c(-c2ccccc2)c1	/	/	-13%	/	-13%
Cc1ccc(NC(=O)CSc2nc(-c3cccs3)nc3cc(=O)[nH]n23)cc1	-5%	99*	/	-9%	/
Cc1nn(-c2ccccc2Cl)c(Cl)c1/C=N/Nc1cccc(C(=O)O)c1	10µM*	/	/	14µM*	/
Cc1ccc(CNC(=O)CN2C(=O)CSc3ccc(S(=O)(=O)N4CCCC4)cc32)cc1	-10%	-23	-7%	13µM*	-6%
CCCOc1ccccc1C(=O)Nc1ccc(-c2nc3ccc(C)cc3s2)cc1	?	4	2.2µM*	?	-15%
CCOc1cc(CNCCSc2nnnn2C)ccc1OCc1ccc(Cl)cc1Cl	?	47	-34%	16µM*	?
Clc1ccc(-c2cn3cc(Cc4ccccc4)sc3n2)cc1	?	35	3%	16µM*	-18%
CCS(=O)(=O)N1CC(CC#N)(n2cc(-c3ncnc4[nH]ccc34)cn2)C1	/	/	?	/	34%
O=S(=O)(NCc1ccccc1)c1ccc2[nH]c3c(c2c1)CCCCC3	?	11	-32%	?	?
CCn1cc(C(=O)N2CCN(c3cccc(C(F)(F)F)c3)CC2)c2cc(OC)c(OC)cc2c1=O	/	18	-19%	/	-15%
Cc1ccccc1OCC(=O)Nc1ccc2nc(SCC(N)=O)sc2c1	-13%	?	?	-29%	2%
CC(=O)c1cccc(NS(=O)(=O)c2cccc(S(=O)(=O)c3ccc(Br)cc3)c2)c1	24%	63*	-54%	-9%	32µM*
Cc1ccc(Cl)cc1-n1ncc2c(N3CCN(Cc4ccccc4)CC3)ncnc21	?	85*	-95%	15%	13µM*
COc1ccc(C(=O)Nc2cc(-c3nc4ccccc4s3)ccc2OC)cc1	4%	-23	-3%	-8%	7%
Cc1cc(N2CCCCC2)nc2ccc(NC(=O)c3ccc(F)cc3)cc12	/	105*	-24%	/	-20%
COc1ccc(-c2noc(-c3cccc(OC)c3OC)n2)cc1	13µM*	-5	?	18µM*	45%
SMILES	p53null 32C tox	GPR32 ag	HTT-AS act	p53null 39C tox	HTT promoter inh
COc1ccc2nc(SCc3ncc(C)c(OC)c3C)[nH]c2c1	/	40	9%	/	15%
Cc1cccc(NC(=O)Cc2csc(COc3cccc(C)c3)n2)c1	-5%	2	13%	-8%	-13%
c1ccc(-c2cc(-c3ccccc3)c3c(n2)-c2ccccc2OC3)cc1	/	10	-11%	/	-9%
COc1cc(CN(C(=O)COc2ccc(Br)cc2)c2ccccn2)cc(OC)c1OC	-9%	0	-34%	-14%	32µM*
O=C(CO)N1CCC(c2[nH]nc(-c3ccc(Cl)cc3)c2-c2ccncn2)CC1	/	/	-16%	/	-11%
CCOc1cc(CNCCc2ccccc2)ccc1OCC(=O)NC(C)(C)C	-1%	/	/	16µM*	/
COCCn1c2c([n+](Cc3cnccn3)c1C)C(=O)c1ccccc1C2=O	/	/	-94%	/	?
O=S(=O)(Nc1cccc(-c2ccc(N3CCCCC3)nn2)c1)c1cccc(F)c1	?	-1	/	10µM*	/
CCCN(C(=O)c1cc2c(s1)-c1ccccc1OC2)c1ccccc1F	23%	37	?	26%	-19%
COc1cc(NC(=O)c2ccc(C)cc2)ccc1NC(=O)c1cc2ccccc2o1	-4%	-3	10%	19%	10%
Cn1cc(C(=O)N2CCN(c3cccc(C(F)(F)F)c3)CC2)c2c3ccccc3n(C)c2c1=O	13%	118*	-41%	?	?
COc1ccc(NC(=O)c2nnn(CC(=O)Nc3ccc(C)c(C)c3)c2N)cc1OC	1%	91*	-40%	7%	?
COc1cccc(NC(=O)CSc2nc3ccc(NC(=O)c4cccs4)cc3s2)c1	5%	95*	-15%	?	-7%
Cc1cccc(N=C/C(C(=O)C(F)(F)F)=C(\O)c2ccco2)c1	6%	/	/	/	/
COc1ccc2nc(NC(=O)c3cc(=O)c4ccccc4o3)sc2c1	?	-17	3.2µM*	?	67%
Cc1ccc(C)c(NC(=O)Cn2c(=O)oc3cc(S(=O)(=O)NCc4ccccc4)ccc32)c1	3%	72*	-33%	-22%	?
Clc1cccc(-n2ncc3c(NCCCn4ccnc4)ncnc32)c1	-9%	?	14µM*	-4%	31%
CCc1c(O)cc(O)c(C(=O)c2ccc(OCCN3CCOCC3)c(OC)c2)c1CC(=O)N(CCOC)CCOC	/	/	-54%	/	?
CCCc1nnc(NC(=O)Nc2ccccc2Cl)s1	-6%	-17	3.5µM*	-9%	48%
Cc1ccc(NC(=O)Nc2ccc3nc(N4CCN(C)CC4)cc(C)c3c2)cc1F	7%	94*	-51%	-28%	-21%
O=C(CN1C(=O)COc2ccc(S(=O)(=O)NC3CCCC3)cc21)Nc1ccc(Cl)cc1	-2%	104*	8%	-1%	0%
COc1cccc2sc(N3CCN(C(=O)CCS(=O)(=O)c4ccc(F)cc4)CC3)nc12	6%	?	-38%	8%	22µM*
COc1ccc(-n2ncc3c(NC(C)(C)CO)ncnc32)cc1	13µM*	9	-10%	?	-22%

Compound activity: PubChem BioAssay, National Center for Advancing Translational Sciences (NCATS)
